Measured values published in PubChem BioAssay (Tox21).
Inconclusive results are not listed. Activity calls are given as the source filed them. Unless noted, calls follow the shape of the dose curve; as a rule, active = well fitted curve in the direction sought with a large enough effect in the repeat runs; inconclusive = weak or mixed curves; inactive = no such curve, though single readings can be large; an effect the other way counts as inactive or inconclusive.

Experiments:
[1] = qHTS assay for small molecules that induce genotoxicity in human embryonic kidney cells expressing luciferase-tagged ATAD5 (AID 651632); also: nearly all actives have a fitted effect of over 15% in size
How it was run: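 Reporter cells (HEK293T) express luciferase-tagged ATAD5, a protein that accumulates after DNA damage. Treat 16 hr at 37C/5% CO2, add Amplite, wait 30 min at RT, and read luminescence.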

[2] = qHTS assay for small molecule agonists of the p53 signaling pathway - cell viability (AID 651633; calls by dose curve;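 also: p53RE-bla HCT reporter cells with a stable beta-lactamase p53 reporter; series mostly up to about 83 µM; nearly all actives have a fitted effect of over 30% in size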)
How it was run: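 p53RE-bla cells, seeded at 4,000 per well and rested 5 h at 37 C/5% CO2, received compounds in DMSO for 16 h at 37 C. CellTiter-Glo was then added, and luminescence was read after 30 min at room temperature to gauge cytotoxicity.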

[3] = qHTS assay for small molecules that induce genotoxicity in human embryonic kidney cells expressing luciferase-tagged ATAD5 - cell viability (AID 651634; calls by dose curve; also: nearly all actives have a fitted effect of over 25% in size)
How it was run: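 Seeding of 2,000 HEK293T ATAD5-luciferase cells per well preceded pin-tool compound transfer. Plates sat 15.5 hr at 37C under 5% CO2, then fluorescence was read after 30 min with CellTiter-Fluor.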

[4] = qHTS assay for small molecule disruptors of the mitochondrial membrane potential - cell viability (AID 720634; calls by dose curve;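 also: human HepG2 liver cancer cells; series mostly up to about 83 µM; nearly all actives have a fitted effect of over 20% in size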)
How it was run: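 Measuring cytotoxicity alongside mitochondrial potential, the screen quantified ATP by luminescence in HepG2 cells after 1 hr compound incubation and a 30 min room-temperature CellTiter-Glo step.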

[5] = qHTS assay to test for compound auto fluorescence at 590 nm (red) in HepG2 cells (AID 720674)
How it was run: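 Compound auto-fluorescence is scored relative to Rose Bengal sodium, measured at 540/590 nm in live HepG2 cultures after 1 hr compound contact (37 C, 5% CO2).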

[6] = qHTS assay to test for compound auto fluorescence at 535 nm (green) in HepG2 cells (AID 720675)
[7] = qHTS assay to test for compound auto fluorescence at 460 nm (blue) in HEK293 cells (AID 720678)
How it was run: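 HEK293 cells (2,000 per well, medium with 10% dialyzed FBS) attached for 4-5 hr at 37C, then received compound and stood overnight at 37C, 5% CO2. Blue fluorescence was read at Ex/Em 405/460 nm and expressed relative to triamterene.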

[8] = qHTS assay to test for compound auto fluorescence at 590 nm (red) in HEK293 cells (AID 720679)
How it was run: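 HEK293 cells (2,000/well, medium with 10% dialyzed FBS) attached for 4-5 hr at 37C, received 23 nL compound and were incubated overnight at 37C, 5% CO2. Red fluorescence was then read at 540/590nm Ex/Em, referenced to Rose Bengal sodium.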

[9] = qHTS assay to test for compound auto fluorescence at 535 nm (green) in HEK293 cells (AID 720680)
[10] = qHTS assay to test for compound auto fluorescence at 460 nm (blue) in HEK293 cell free culture (AID 720681)
How it was run: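 Test compounds were pinned into cell-free culture medium (DMEM with 10% FBS) and fluorescence was read directly at Ex/Em 405/460 nm. Signals were expressed as fluorescence equivalents of triamterene, with DMSO vehicle as control.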

[11] = qHTS assay to test for compound auto fluorescence at 535 nm (green) in HEK293 cell free culture (AID 720682)
How it was run: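 Green-channel intensity (Ex/Em 485/535 nm) was recorded from compound-treated wells containing only DMEM with 10% FBS. Fluorescein provided the equivalency standard.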

[12] = qHTS assay to test for compound auto fluorescence at 590 nm (red) in HEK293 cell free culture (AID 720683)
How it was run: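 Tox21 10K library compounds were pinned into cell-free DMEM with 10% FBS and fluorescence was read at excitation 540 nm. Activity is expressed as Rose Bengal sodium equivalency.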

[13] = qHTS assay to test for compound auto fluorescence at 460 nm (blue) in HepG2 cell free culture (AID 720685)
How it was run: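 Compound (23 nL) or DMSO pinned into cell-free MEM with 10% FBS; blue fluorescence read at 405/460 nm excitation/emission, expressed as auto-fluorescence equivalency to triamterene.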

[14] = qHTS assay to test for compound auto fluorescence at 535 nm (green) in HepG2 cell free culture (AID 720686)
[15] = qHTS assay to test for compound auto fluorescence at 460 nm (blue) in HepG2 cells (AID 720687)
How it was run: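 Cells (2,000/well in MEM with 10% FBS) attached overnight at 37 C, then were exposed to compound or DMSO for 1 hr at 37 C, 5% CO2. Fluorescence read at Ex/Em 405/460 nm, expressed as triamterene-equivalent signal.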

[16] = target: Glucocorticoid receptor (Homo sapiens) (UniProt P04150); assay: qHTS assay to identify small molecule agonists of the glucocorticoid receptor (GR) signaling pathway (AID 720691; active = well fitted activation curve with a large enough effect in the signal ratio in the repeat runs, not every such curve was filed as active; the % refers to the signal ratio)
How it was run: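 Reporter read-out: fluorescence intensity following 2 h room-temperature LiveBLAzer B/G FRET substrate loading. Prior step: GR-bla HeLa cells held 4 h, then treated 18 h at 37 C.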

[17] = qHTS assay for small molecule disruptors of the mitochondrial membrane potential (AID 720635)
How it was run: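 HepG2 cells (2,000/well) attached overnight at 37C, then took compound for 1 hr at 37C, 5% CO2. Mito-MPS dye was added for 30 min; fluorescence was read at 490/535 nm (monomers) and 540/590 nm (aggregates).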

[18] = qHTS assay to test for compound auto fluorescence at 590 nm (red) in HepG2 cell free culture (AID 720684)
How it was run: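 Measured in medium alone (MEM containing 10% FBS) following pintool addition of compound; emission at 590 nm with 540 nm excitation, referenced to Rose Bengal sodium.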

[19] = target: Glucocorticoid receptor (Homo sapiens) (UniProt P04150); assay: qHTS assay to identify small molecule antagonists of the glucocorticoid receptor (GR) signaling pathway (AID 720692; active = well fitted inhibition curve with a large enough effect in the signal ratio in the repeat runs, not every such curve was filed as active; the % refers to the signal ratio)
How it was run: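 Dexamethasone (5 nM final) stimulated a stably integrated GRE-beta-lactamase reporter in HeLa cells during 18 h co-incubation with compounds; signal was quantified as fluorescence intensity of B/G FRET substrate after 2 h.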

Measured: Potency

Sequence of Glucocorticoid receptor (Homo sapiens) (P04150 whole entry, looked up): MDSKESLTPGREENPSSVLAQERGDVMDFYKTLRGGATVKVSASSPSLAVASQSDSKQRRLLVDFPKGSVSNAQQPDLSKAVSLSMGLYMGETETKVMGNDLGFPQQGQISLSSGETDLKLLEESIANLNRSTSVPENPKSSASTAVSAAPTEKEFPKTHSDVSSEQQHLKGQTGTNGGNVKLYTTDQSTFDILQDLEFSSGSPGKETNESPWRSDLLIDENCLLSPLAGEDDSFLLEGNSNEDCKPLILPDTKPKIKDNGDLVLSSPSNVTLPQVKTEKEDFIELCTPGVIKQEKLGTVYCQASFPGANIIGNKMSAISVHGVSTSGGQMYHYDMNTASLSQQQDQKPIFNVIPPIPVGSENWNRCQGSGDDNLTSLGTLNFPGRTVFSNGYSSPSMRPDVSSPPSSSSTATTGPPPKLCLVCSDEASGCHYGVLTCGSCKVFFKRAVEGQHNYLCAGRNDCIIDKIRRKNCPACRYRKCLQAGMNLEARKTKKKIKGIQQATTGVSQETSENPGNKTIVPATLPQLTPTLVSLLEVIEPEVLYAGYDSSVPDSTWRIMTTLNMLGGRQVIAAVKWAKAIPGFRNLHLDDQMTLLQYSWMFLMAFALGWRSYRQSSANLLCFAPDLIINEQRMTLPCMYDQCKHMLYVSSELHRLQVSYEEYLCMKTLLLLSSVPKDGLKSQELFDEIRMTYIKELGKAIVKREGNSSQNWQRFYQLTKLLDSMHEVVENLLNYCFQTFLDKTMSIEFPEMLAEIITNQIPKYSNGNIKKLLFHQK

O=C(NC(=O)c1c(F)cccc1F)Nc1cc(Cl)c(F)c(Cl)c1F
not listed: [17] | [18] | [19]
inactive: all other assays above

CC(C)[C@]12CC(=O)[C@H](C)[C@H]1C2
not listed: [7] | [14] | [16] | [19]
inactive: all other assays above

O=C(Cl)C(Cl)Cl
not listed: [17] | [18] | [19]
inactive: all other assays above

CCCN1CCC[C@@H]2Cc3[nH]ncc3C[C@H]21
not listed: [17] | [19]
inactive: all other assays above

CCCC[N+](=O)[O-]
not listed: [12] | [17] | [19]
inactive: all other assays above

NC1(c2ccccc2)CCCCC1
not listed: [7] | [14] | [16] | [17] | [19]
inactive: all other assays above

CC(C)C(C)(N)C#N (stereo not drawn)
not listed: [17] | [19]
inactive: all other assays above

CS(=O)(=O)c1ccc(C(=O)C2C(=O)CCCC2=O)c(Cl)c1COCC(F)(F)F
not listed: [15] | [17] | [19]
inactive: all other assays above

N#CC(Br)(Br)C(N)=O
not listed: [4] | [16] | [17] | [19]
inactive: all other assays above

CC[C@@H](CO)NC(=O)[C@@H]1C=C2c3cccc4[nH]cc(c34)C[C@H]2N(C)C1
not listed: [3] | [12] | [14] | [18] | [19]
inactive: all other assays above

COC(=O)[C@@H](N)CCCN/C(N)=N/[N+](=O)[O-]
not listed: [7] | [12] | [18] | [19]
inactive: all other assays above

C=C(Cl)CSC(=S)N(CC)CC
not listed: [16] | [17] | [19]
inactive: all other assays above

C=CCN1CC[C@]23CCCC[C@H]2[C@H]1Cc1ccc(O)cc13
not listed: [4] | [17] | [19]
inactive: all other assays above

C#CC(C)(C)O
not listed: [7] | [12] | [16] | [17] | [18] | [19]
inactive: all other assays above

CCN[C@H](C)Cc1cccc(C(F)(F)F)c1
not listed: [14] | [17]
inactive: all other assays above

C=C1C[C@@H]2[C@H](CC[C@]3(C)C(=O)CC[C@@H]23)[C@@]2(C)C=CC(=O)C=C12
not listed: [7] | [16] | [17] | [19]
inactive: all other assays above
